The full ranking holds about 33,000 sequences; the median of “E-score (-0.5 to 0.5)” is about -0.012, and the highest 2% start at about 0.29. The entries come from a sample that favours the highest values as a whole.
Target: T1, Ybr033w (UniProt P38073)
T1 sequence: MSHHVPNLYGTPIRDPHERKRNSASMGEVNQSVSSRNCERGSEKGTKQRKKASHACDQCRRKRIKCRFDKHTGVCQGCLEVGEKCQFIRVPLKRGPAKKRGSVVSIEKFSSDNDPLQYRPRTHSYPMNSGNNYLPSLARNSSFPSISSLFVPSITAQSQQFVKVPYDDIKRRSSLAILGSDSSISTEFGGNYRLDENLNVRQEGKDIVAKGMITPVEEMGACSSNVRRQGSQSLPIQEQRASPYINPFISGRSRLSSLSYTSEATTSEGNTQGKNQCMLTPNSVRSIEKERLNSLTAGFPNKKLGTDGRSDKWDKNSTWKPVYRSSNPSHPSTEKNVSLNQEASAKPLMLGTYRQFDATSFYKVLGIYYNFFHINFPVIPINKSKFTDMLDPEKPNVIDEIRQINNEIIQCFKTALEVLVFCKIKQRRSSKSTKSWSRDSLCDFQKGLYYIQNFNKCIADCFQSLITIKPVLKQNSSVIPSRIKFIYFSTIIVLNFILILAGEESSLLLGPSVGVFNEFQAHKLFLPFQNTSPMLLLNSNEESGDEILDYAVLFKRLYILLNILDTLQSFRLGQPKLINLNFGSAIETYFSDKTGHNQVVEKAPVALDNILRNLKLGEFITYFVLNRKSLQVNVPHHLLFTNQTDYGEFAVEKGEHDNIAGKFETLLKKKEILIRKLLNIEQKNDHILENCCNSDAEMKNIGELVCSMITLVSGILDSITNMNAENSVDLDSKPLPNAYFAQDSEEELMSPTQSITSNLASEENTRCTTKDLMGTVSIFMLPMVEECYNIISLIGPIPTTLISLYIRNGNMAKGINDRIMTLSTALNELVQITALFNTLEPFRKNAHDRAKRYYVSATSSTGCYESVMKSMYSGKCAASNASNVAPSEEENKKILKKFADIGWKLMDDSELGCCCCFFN
Test: PBM E-score (8-mer binding enrichment) (E-score (-0.5 to 0.5)); higher = stronger / more preferred TF binding
Settings: protein concentration: 200 nM; construct: GST-full length
Procedure, shortened: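 Yeast transcription factors, full-length or as DNA-binding domains, were expressed with a GST tag using PURExpress in vitro transcription/translation. At about 100-200 nM they were applied to universal all-10-mer Agilent arrays, double-stranded by primer extension on fresh or once-stripped slides. Fluorescent anti-GST detected bound protein, and masliner normalised the scans. E-scores for ungapped eight-base words, pooled with reverse complements, came from the Universal PBM Analysis Suite.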

Going from CCATTAGA to CTGATAGC, the “PBM E-score” value rises from -0.14 to -0.0429.

Going from TGTTCTAA to TAGATCTA, the “PBM E-score” value rises from 0.181 to 0.19.

Compared with ATTCACAA, GTTCACAA is lower in “PBM E-score” value: 0.294 for the first, 0.18 for the second.

Going from ATTCACAG to ATGAGGGG, the “PBM E-score” value falls from 0.0908 to -0.206.

First: AAAAATAG
Second: CAAAATAC
The “PBM E-score” value of the first is higher: 0.296 for the first, 0.217 for the second.

Compared with AAAAAAAT, GAAAATAC is higher in “PBM E-score” value: 0.248 for the first, 0.252 for the second.

Going from ACAAATAG to AAAAATAC, the “PBM E-score” value rises from 0.167 to 0.304.

First: CAAAATAG
Second: ACAAATAT
The “PBM E-score” value of the first is lower: 0.0554 for the first, 0.287 for the second.

Compared with AAAAATAT, CATTTTAC is lower in “PBM E-score” value: 0.349 for the first, 0.298 for the second.

Compared with ACTTTTAA, CATTTTAA is higher in “PBM E-score” value: 0.125 for the first, 0.16 for the second.

Compared with CATTTTAG, ACTTTTAC is higher in “PBM E-score” value: 0.234 for the first, 0.327 for the second.

Compared with ACTTTTAG, AGAACCGC is higher in “PBM E-score” value: 0.0501 for the first, 0.096 for the second.

First: AGCGATTG
Second: CAAATAAC
The “PBM E-score” value of the first is lower: -0.0938 for the first, 0.214 for the second.

First: GAAGAACC
Second: GAAAACCC
The “PBM E-score” value of the first is higher: 0.248 for the first, -0.0428 for the second.

Going from CAAGAACA to GCAAAACA, the “PBM E-score” value rises from 0.0281 to 0.0364.

Going from GGAAAACC to GAAGAACA, the “PBM E-score” value rises from -0.11 to 0.353.

Going from AAAAAACA to TCAAAACA, the “PBM E-score” value rises from 0.242 to 0.298.

Going from GAAAAACC to GGAAAACA, the “PBM E-score” value falls from 0.386 to 0.17.

First: CCAAAACA
Second: GAAAAACA
The “PBM E-score” value of the first is lower: -0.026 for the first, 0.295 for the second.

Going from CGGAACCA to GAACAAAC, the “PBM E-score” value rises from 0.141 to 0.345.

Going from GAACAATA to GAACAATC, the “PBM E-score” value falls from 0.412 to 0.323.

Compared with AAACAATA, CAACAAAC is lower in “PBM E-score” value: 0.196 for the first, 0.161 for the second.

Compared with AAACAATC, TAACAATA is higher in “PBM E-score” value: 0.234 for the first, 0.273 for the second.

First: CAACAATC
Second: AAACAAAC
The “PBM E-score” value of the first is higher: 0.256 for the first, 0.229 for the second.

Going from TAGCAATA to AATCAGCT, the “PBM E-score” value rises from 0.16 to 0.185.

Compared with AGCTGCCG, AGTTAATA is higher in “PBM E-score” value: -0.115 for the first, 0.336 for the second.

First: CGTTAATC
Second: GGTTAATA
The “PBM E-score” value of the first is higher: 0.248 for the first, 0.209 for the second.

First: AGTTAATG
Second: AGTTAAAA
The “PBM E-score” value of the first is lower: 0.216 for the first, 0.298 for the second.

Compared with AGTTAATC, CGTTAAAA is lower in “PBM E-score” value: 0.368 for the first, -0.0301 for the second.

Going from CGTTAATA to TGTTAAAA, the “PBM E-score” value rises from 0.166 to 0.226.

Going from TATTTGGA to TCCAGACA, the “PBM E-score” value falls from 0.082 to -0.127.

First: GAGCGCAA
Second: AACATACA
The “PBM E-score” value of the first is lower: -0.0711 for the first, 0.179 for the second.

Compared with CACTCTTA, GAAGATGC is lower in “PBM E-score” value: 0.0582 for the first, -0.106 for the second.

First: AATAATGT
Second: AATAATAT
The “PBM E-score” value of the first is lower: 0.183 for the first, 0.388 for the second.

Going from AACAATAC to CATAATAA, the “PBM E-score” value falls from 0.157 to 0.131.

First: AATAATAC
Second: TATAATAA
The “PBM E-score” value of the first is lower: 0.245 for the first, 0.318 for the second.

Going from AACAATAT to CGTAATAA, the “PBM E-score” value falls from 0.375 to 0.154.

Compared with GGTAATAA, GATAATAA is lower in “PBM E-score” value: 0.228 for the first, 0.194 for the second.

Compared with TGTAATAA, AACAATAA is lower in “PBM E-score” value: 0.297 for the first, 0.258 for the second.

First: AAGTTTAA
Second: AAAAGAAA
The “PBM E-score” value of the first is lower: 0.139 for the first, 0.179 for the second.

Compared with ACGGACGT, AAAGAGCC is higher in “PBM E-score” value: -0.144 for the first, -0.112 for the second.

Going from CAGGCTGC to AATAATAG, the “PBM E-score” value rises from -0.118 to 0.202.

Going from CCTAATAA to AGTAATAT, the “PBM E-score” value rises from -0.0059 to 0.336.

Compared with AATAATAA, AGTAATAG is lower in “PBM E-score” value: 0.399 for the first, 0.218 for the second.

Going from AGTAATAC to TCTAATAA, the “PBM E-score” value rises from 0.222 to 0.291.

Compared with ACTAATAA, CCGGGCGA is lower in “PBM E-score” value: 0.276 for the first, -0.226 for the second.

Compared with ACCTACAG, TCACGCCA is lower in “PBM E-score” value: 0.0954 for the first, -0.081 for the second.
